The values that follow come from PubChem BioAssay (NCI).

Experiment in all cases: NCI-60 one-dose screen, 48 h (100 = growth as untreated, 0 = no growth, -100 = all killed)
Common to all, as to settings: 10 µM unless noted

Assay [1] has as its system T-47D breast.
In assay [2] the test system is BT-549 breast.
Assay [3] concerns MDA-MB-435 melanoma.
Assay [4] deals with SW-620 colon.
Assay [5] concerns MCF7 breast.
The test system of assay [6] is HCT-116 colon.
The test system of assay [7] is HCC-2998 colon.
For assay [8], the system named is KM12 colon.

The panel holds about 83,000 compounds, 20% with a hit somewhere; the sample as a whole holds those more often.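 Growth was measured after 48 h exposure to one concentration of compound in 96-well plates. Values under 10 count as active.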 Unmarked numbers belong to inactive results. The source made the active and inactive calls.

For `[O-][n+]1ccccc1CCN(O)CCc1cccc[n+]1[O-]`, the growth in assay [1] is 100%; in assay [2] it was 101%; in assay [3], 105%; in assay [4], 102%; in assay [5], 102%; in assay [6], 94.7%. Further, the figures for the growth in assay [7] and in assay [8] were 109% and 104%, respectively.
`CC1(C)CN(Cc2ccccc2)CCN1Cc1ccccc1`: the growth in assay [1] was 100%; in assay [2], 109%; in assay [3], 104%; in assay [4], 97.6%; in assay [5], 114%; in assay [6], 101%. The growth in assay [7] is 106%; in assay [8] it was 104%.
With `COc1cc2nc(-c3ccc(-c4nn[nH]n4)cc3)[nH]c(=O)c2cc1OC`, the growth in assay [1] is 102%; in assay [2] it was 251%; in assay [3], 105%; in assay [4], 107%; in assay [5] it was 98.9%; in assay [6] it was 104%. In addition, the growth in assay [7] was 114%; in assay [8], 126%.
`COc1ccc(C(=O)c2cc3c(N)c(C(=O)Nc4cccc(Cl)c4)sc3nc2C)cc1`: the growth in assay [1] was 43.8%; in assay [2], 78.1%; in assay [3] it was -35.2% (active); in assay [4], 35.4%; in assay [5], 26.5%; in assay [6], 14.9%. In addition, the growth in assay [7] is 18.3%; in assay [8], 22.1%.
For `O=C1c2ccccc2-c2c1c1c(NCCCO)nc3ccccc3c1n2Cc1ccccc1`, the growth was 78.2% in assay [1]; -37.7% (active) in assay [2]; 18.2% in assay [3]; 25.2% in assay [4]; -23.2% (active) in assay [5]; -57.3% (active) in assay [6]. Also, the results for the growth in assay [7] and in assay [8] were 26.1% and 38.3%, respectively.
Turning to `C=C1C(=O)O[C@H]2[C@H]1CC/C(CNC(=O)/C=C/c1ccc(Br)cc1)=C\CC[C@@]1(C)O[C@@H]21`, the growth in assay [1] is -41.3% (active); in assay [2], -59.7% (active); in assay [3] it was -47.8% (active); in assay [4], -78.5% (active); in assay [5], -66.7% (active); in assay [6], -81.4% (active). Moreover, the growth in assay [7] is -92.6% (active); in assay [8] it was 36.4%.
Regarding `COC(=O)C(c1ccccc1)C(CC(=O)c1ccccc1)c1ccccc1` (stereo unspecified), the growth in assay [1] is 76.2%; in assay [2], 108%; in assay [3] it was 88.8%; in assay [4] it was 104%; in assay [5], 99.5%; in assay [6], 88.8%. In addition, the growth in assay [7] is 96.1%; in assay [8] it was 91.5%.
Take `O=C(O)/C=C\C(=O)N1C/C(=C\c2ccccc2Cl)C(=O)/C(=C/c2ccccc2Cl)C1`: the growth was 7.54% (active) in assay [1]; -57% (active) in assay [2]; -11.3% (active) in assay [3]; -50% (active) in assay [4]; 3.37% (active) in assay [5]; -97.2% (active) in assay [6]. Moreover, the growth in assay [7] was -91.8% (active); in assay [8], -71.9% (active).
With `COc1ccc(Cn2nc(-c3ccccc3)c3c2CCc2cnoc2-3)cc1`, the growth in assay [1] is 43.4%; in assay [2], 82.1%; in assay [3] it was 28.4%; in assay [4], 83.2%; in assay [5], 72.6%; in assay [6], 65.4%. Also, the growth in assay [7] is 67.4%; in assay [8] it was 56.8%.
In the case of `O=C1NC(=S)NC(=O)C1=Cc1cccc(C=C2C(=O)NC(=S)NC2=O)c1`, the growth in assay [1] is 97.7%; in assay [2], 87.5%; in assay [3] it was 108%; in assay [4], 106%; in assay [5] it was 96.8%; in assay [6], -76% (active). Moreover, the growth in assay [7] and in assay [8] was 107% in each case.
In the case of `COc1ccc(-c2nn(Cc3ccccc3)c3c2-c2oncc2CC3)cc1OC`, the growth in assay [1] is 84.8%; in assay [2] it was 92.7%; in assay [3], 95.2%; in assay [4] it was 118%; in assay [5], 87.7%; in assay [6], 107%. Also, the growth in assay [7] was 107%; in assay [8], 99.6%.
For the molecule `NS(=O)(=O)c1cccc(NC(=O)C(=O)C2C(=O)Nc3ccccc32)c1` (stereo unspecified), the growth in assay [1] is 112%; in assay [2], 109%; in assay [3], 96.8%; in assay [4], 94.5%; in assay [5] it was 109%; in assay [6], 93.3%. Also, the values for the growth in assay [7] and in assay [8] were 104% and 103%, respectively.
Regarding `COc1cccc(CCC(=O)c2cc3c(N)c(C(=O)Nc4cccc(Cl)c4C)sc3nc2C)c1`, the growth in assay [1] was 28.2%; in assay [2], 50.6%; in assay [3], -54.8% (active); in assay [4], 34%; in assay [5], 11.3%; in assay [6], 13%. The growth in assay [7] is 6.58% (active); in assay [8], 19.6%.
For `COc1ccc(C(=O)c2cc3c(N)c(C(=O)Nc4cccc5ccccc45)sc3nc2C)cc1`, the growth is 32.6% in assay [1]; 45.1% in assay [2]; -6.84% (active) in assay [3]; 21.9% in assay [4]; 19.4% in assay [5]; 6.55% (active) in assay [6]. Moreover, the growth in assay [7] was 20.8%; in assay [8], 12.3%.
As for `O=C(NCCc1ccccn1)OCc1nc2nc(Cl)nc(N3CCOCC3)c2[nH]1`, the growth was 33.5% in assay [1]; 8.16% (active) in assay [2]; 11.9% in assay [3]; -37.2% (active) in assay [4]; 15.6% in assay [5]; -71.8% (active) in assay [6]. Moreover, the growth in assay [7] is 77.6%; in assay [8], 12.2%.
In the case of `COc1ccccc1/C=N/NC1=NC2C(N1)N(C)C(=O)N2C` (stereo unspecified), the growth in assay [1] was 101%; in assay [2], 101%; in assay [3], 103%; in assay [4], 99.3%; in assay [5] it was 99.7%; in assay [6] it was 107%. Further, the figures for the growth in assay [7] and in assay [8] were 101% and 105%, respectively.
Regarding `CCCCCCCCCCCCCCCC(=O)OC[C@@]1(O)C[C@@]23CC[C@@H]4C(C)(C)CCC[C@@]4(C)[C@@H]2CC[C@H]1C3`, the growth in assay [1] was 83.5%; in assay [2], 86.7%; in assay [3], 107%; in assay [4] it was 108%; in assay [5], 60.5%; in assay [6], -79.1% (active). Moreover, the growth in assay [7] was 118%; in assay [8] it was 111%.
Consider `Clc1ccc(N2N=C(c3cccc(Nc4ccncc4)c3)CC2c2ccccc2)cc1` (stereo unspecified), for which the growth was 96.9% in assay [1]; 92.9% in assay [2]; 67.5% in assay [3]; 86.2% in assay [4]; 76.2% in assay [5]; -78.7% (active) in assay [6]. Besides, the growth in assay [7] is 97%; in assay [8], 90.4%.
As for `COc1ccccc1C(C[N+](=O)[O-])c1c(-c2ccccc2)[nH]c2cc(C)ccc12` (stereo unspecified), the growth is 32.2% in assay [1]; 80.1% in assay [2]; 13.8% in assay [3]; 54.6% in assay [4]; 55.6% in assay [5]; 53.8% in assay [6]. Besides, the growth in assay [7] is 93.6%; in assay [8] it was 63.1%.
Take `O=C(c1ccccc1)N1N=C(c2ccc(-n3ccc(C(F)(F)F)n3)cc2)CC1c1ccc[nH]1` (stereo unspecified): the growth in assay [1] is 73.5%; in assay [2], 116%; in assay [3], 96%; in assay [4], 98.9%; in assay [5] it was 91.5%; in assay [6], 93.7%. Moreover, the figures for the growth in assay [7] and in assay [8] were 115% and 79.7%, respectively.
Take `O=C(Nc1ccc(Cl)cc1)Nc1ccc(Cl)c(Cl)c1`: the growth in assay [1] is -12.2% (active); in assay [2], 43.3%; in assay [3], 7.4% (active); in assay [4], 14.4%; in assay [5], -4.33% (active); in assay [6] it was 5.23% (active). Further, the growth in assay [8] was 6.34% (active).
Consider `CC(C)(C)CC(C)(C)Nc1c(-c2ccc(C(F)(F)F)cc2)nc2cnccn12`, for which the growth in assay [1] is 74.4%; in assay [2], 76%; in assay [3], 98.8%; in assay [4], 102%; in assay [5], 66.5%; in assay [6] it was -5.73% (active). Moreover, the growth in assay [7] was 92.1%; in assay [8] it was 83.8%.
As for `COc1cc(/C=C2\C(=O)N(Cc3ccc(Cl)cc3)c3ccccc32)cc(OC)c1OC`, the growth was 32.1% in assay [1]; 9.56% (active) in assay [2]; 28.2% in assay [3]; 8.81% (active) in assay [5]; -23.4% (active) in assay [6]; -28.5% (active) in assay [7]. In addition, in assay [8], the growth is 15.5%.
With `CC(C)Sc1nc(NN)c(C#N)c(-c2ccccc2)n1`, the growth in assay [1] was 90.4%; in assay [2], 79.3%; in assay [3], 103%; in assay [4], 94.9%; in assay [5], 90.9%; in assay [6], 87.9%. Besides, the growth was 100% in assay [7] and 101% in assay [8].
`COc1ccc(NC(=O)c2sc3nc(C)c(C(O)c4ccc(OC)cc4)cc3c2N)cc1` (stereo unspecified): the growth in assay [1] is 56.8%; in assay [2], 28.8%; in assay [3], -2.11% (active); in assay [4], 33.8%; in assay [5], 13.7%; in assay [6], 15.3%. Further, the growth in assay [7] was 20.4%; in assay [8], 20.7%.
In the case of `O=c1[nH]c(=O)[nH]c(=S)[nH]1`, the growth in assay [1] was 98.9%; in assay [2] it was 103%; in assay [3], 103%; in assay [4], 102%; in assay [5], 97.8%; in assay [6], 98.5%. Moreover, the growth in assay [8] was 102%.
For `FC(F)(F)Oc1cccc(-c2cc(NCCCCCCNc3cc(-c4cccc(OC(F)(F)F)c4)nc4ccc(N5CCCC5)cc34)c3cc(N4CCCC4)ccc3n2)c1`, the growth in assay [1] was -46.4% (active); in assay [2], 105%; in assay [3], -87.6% (active); in assay [4] it was -78.8% (active); in assay [5], -64.7% (active); in assay [6], -66.6% (active). The growth in assay [7] is -85.3% (active); in assay [8] it was -90.4% (active).
Regarding `CN(Cc1ccccc1)c1nc(Cl)c(C2CC(c3ccc(Cl)cc3)=Cc3[nH][nH]c(=O)c32)s1` (stereo unspecified), the growth in assay [1] is 89.7%; in assay [2] it was 67.7%; in assay [3], 85%; in assay [4] it was 99.8%; in assay [5] it was 47.6%; in assay [6], 94.2%. In addition, the growth was 104% in assay [7] and 103% in assay [8].
Turning to `O=C(Nc1cccc(C2=NCCN2)c1)c1ccc(OCCCOc2ccc(C(=O)Nc3cccc(C4=NCCN4)c3)cc2)cc1`, the growth is 18% in assay [1]; 35.2% in assay [2]; -72% (active) in assay [3]; 14.8% in assay [4]; 0.803% (active) in assay [5]; 6.6% (active) in assay [6]. In addition, the growth is -13.3% (active) in assay [7] and 14.2% in assay [8].
`CC(C)NC(=O)N1C(=O)CCC1NNC(=O)c1ccc([N+](=O)[O-])cc1` (stereo unspecified): the growth is 94.9% in assay [1]; 102% in assay [2]; 98.6% in assay [3]; 112% in assay [4]; 97.8% in assay [5]; 95.7% in assay [6]. The growth in assay [7] is 98.6%; in assay [8], 102%.
For the molecule `CCc1c(Nc2ccc(C)cc2)[nH]c(N)nc1=S`, the growth was 90.1% in assay [1]; 100% in assay [2]; 104% in assay [3]; 107% in assay [4]; 91.3% in assay [5]; 98.3% in assay [6]. For the same molecule, the growth in assay [8] was 104%.
With `COc1ccc(/C=C\c2nc3ccccc3s2)cc1OP(=O)(O)O`, the growth in assay [1] is 41.4%; in assay [2], 44.3%; in assay [3] it was -70.4% (active); in assay [5], 21.7%; in assay [6], 25.9%; in assay [7], 66.9%. The growth in assay [8] was 31.4%.
